The values below come from PubChem BioAssay.

Molecules are shown by their SMILES. “And” between values parts separate entries of the source, which are not always exact repeats. Equal entries are not always repeated. The source made the active and inactive calls. Cut-off read from the data, not from the text of the source, unless noted: active = parasite load remaining mostly below about 12% (no sharp cut-off); inactive = mostly above about 10%.

The nature of test [1]: liver-stage malaria parasite growth inhibition, primary screen, cell-based, HepG2, luciferase luminescence, HepG2 viability (AID 624349).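 Note: 100% = mean of DMSO negative control wells on the same plate.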 To be noted: P. berghei liver stage in HepG2, luciferase luminescence, concentration not given here; parasite load remaining: stronger effect = lower value; viability: measured here: HepG2 viability without parasites.
Test [2] can be described thus: stimulators of nuclear beta-catenin in C2C12, primary screen, imaging, WNT3A-conditioned medium, mouse C2C12, NPC library (AID 1117326; in the data active = nuclear beta-catenin stimulation mostly above about 4.2%, no sharp cut-off; inactive = mostly below about 10%). To be noted: stronger effect = higher value.
Test [3] is described as follows: stimulators of insulin release from INS-1E, primary screen, cell-based, 5 mM glucose, NPC library (AID 1117329;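 active = compound raises insulin release from rat beta cells at 5 mM glucose, no numeric limit stated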). Particulars: rat INS-1E insulin secretion, at 10 µM, stronger effect = higher value.
Test [4] can be described thus: growth inhibition of GSK3B-pretreated HCT116 cells – cell-based, CellTiter-Glo, 0.2 to 20 µM (AID 1117336;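 active = compounds lowering colon cancer cell viability after pretreatment blocking the GSK3B kinase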). To be noted: HCT116 viability after GSK3B inhibitor, at 20 µM, stronger effect = higher value.
The nature of test [5]: inhibition of endothelial tube formation, primary screen, imaging, VEGF stimulated, CD31 staining, tube area, NPC library (AID 1117340;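 active = compound that reduces growth-factor-driven endothelial tube area in a mixed cell culture, no cutoff stated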). Particulars: VEGF-stimulated ADSC/ECFC co-culture, at 10 µM, stronger effect = higher value.
Test [6] can be described thus: glucagon-like peptide 1 release enhancers, primary assay, NCI-H716 cell line, NPC library (AID 1117341;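 active = compound raises GLP1 secretion from the human gut endocrine cells, with no numeric limit stated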). Particulars: NCI-H716 cells, at 10 µM, stronger effect = higher value.
A short description of test [7]: HCT116 colon cancer cell growth inhibition, primary screen, CellTiter-Glo luminescence, NPC library (AID 1117342;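 active = compounds that lower survival of HCT116 colon cancer cells in the luminescence readout, no numeric limit stated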). Particulars: at 20 µM (top of the series).
Test [8] can be described thus: CellTiter-Glo luminescent readout of SW480 viability loss, NPC library primary (AID 1117343;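 active = compounds that lower viability of the colon cancer cells in the luminescence readout, with no numeric limit stated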). To be noted: CellTiter-Glo luminescence; at 20 µM (top of the series).
A short description of test [9]: decreased DLD-1 cellular survival, CellTiter-Glo luminescent readout, NPC compound collection, primary HTS (AID 1117346;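 active = compounds that lower survival of DLD-1 colon cancer cells in the luminescence readout, no cutoff given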). Particulars: DLD-1 viability, CellTiter-Glo luminescence; at 20 µM (top of the series). (ATP-based viability assays read luminescence as a measure of living cells.)
In test [10] the target is 6-phosphogluconate dehydrogenase, decarboxylating (Homo sapiens) (UniProt P52209). The experiment in a line: 6PGD enzyme inhibitors, primary screen, biochemical, human, recombinant enzyme, NADPH absorbance (AID 1159550;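 active = at least 20% inhibition of 6-phosphogluconate dehydrogenase activity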). Particulars: recombinant 6PGD, NADPH absorbance 341 nm; at 10 µM; stronger effect = higher value.
Chain of 6-phosphogluconate dehydrogenase, decarboxylating (Homo sapiens) (P52209 whole entry, looked up): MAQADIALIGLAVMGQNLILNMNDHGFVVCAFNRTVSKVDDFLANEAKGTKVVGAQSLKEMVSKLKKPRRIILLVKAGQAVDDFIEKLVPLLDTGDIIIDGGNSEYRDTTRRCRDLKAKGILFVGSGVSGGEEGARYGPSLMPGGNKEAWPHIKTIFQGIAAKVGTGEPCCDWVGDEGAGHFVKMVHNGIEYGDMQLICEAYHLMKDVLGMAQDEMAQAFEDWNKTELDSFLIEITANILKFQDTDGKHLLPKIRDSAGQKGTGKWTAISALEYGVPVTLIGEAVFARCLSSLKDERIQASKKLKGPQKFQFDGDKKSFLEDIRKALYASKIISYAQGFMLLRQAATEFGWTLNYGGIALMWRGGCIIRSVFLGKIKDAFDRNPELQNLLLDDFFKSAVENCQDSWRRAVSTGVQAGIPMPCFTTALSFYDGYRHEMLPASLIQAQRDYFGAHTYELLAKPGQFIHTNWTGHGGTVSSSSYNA

A word on the viability: it is a read-out of living cells in per cent, often relative to untreated cells. The inhibition is the change of the read-out against control, counted positive when it falls. On to `CN(C)/N=N/c1nc[nH]c1C(N)=O`, for which the parasite load remaining in test [1] is 56% (inactive) and 17.1% (inactive). Further, the viability in [1] was 91.9% and 74%. The nuclear beta-catenin stimulation is 1.8% (inactive) in [2] (at 10 µM) and -1.7% in test [2] (stimulation, at 2 µM). Moreover, the insulin secretion stimulation in [3] was 1.8% (inactive). For the same compound, the viability decrease in [4] was -107% (inactive). Moreover, the tube area decrease in [5] was 85.4% (active). Moreover, the GLP1 secretion stimulation in test [6] is -1.3% (inactive). Also, in test [7], the inhibition of viability is -2.45% (inactive). Also, the viability decrease (inhibition) was 34.5% (inactive) in [8] and -4.2% (inactive) in [9]. The inhibition in [10] is -2.23% (inactive).

With `O=C(O)P(=O)(O)O`, the parasite load remaining in test [1] was 127% (inactive) and 15.8% (inactive). Further, the viability in test [1] is 69.2% and 92.6%. For the same compound, the nuclear beta-catenin stimulation is 0.2% (inactive) in [2] (at 10 µM) and -0.8% in test [2] (stimulation, at 2 µM). Besides, the insulin secretion stimulation in test [3] was 0.5% (inactive). Besides, in test [4], the viability decrease was -27.7% (inactive). For the same compound, in test [5], the tube area decrease is 0.7% (inactive). Also, the GLP1 secretion stimulation in test [6] is -0.4% (inactive). The inhibition of viability in test [7] is -5.05% (inactive). Further, the viability decrease (inhibition) was 2.3% (inactive) in test [8] and -16.6% (inactive) in test [9]. The inhibition in test [10] was -6.34% (inactive).

For the compound `CN(C)c1ccc(C(=C2C=CC(=[N+](C)C)C=C2)c2ccc(N(C)C)cc2)cc1`, the parasite load remaining in test [1] is -0.57% (inactive) and -0.18% (inactive). Besides, in [1], the viability is 16.5% and 0%. The nuclear beta-catenin stimulation was 1% (inactive) in test [2] (at 10 µM) and 28.6% in test [2] (stimulation, at 2 µM). In addition, the insulin secretion stimulation in test [3] is -0.2% (inactive). Besides, the viability decrease in test [4] was 104% (active). Moreover, the tube area decrease in [5] was 108% (active). For the same compound, in test [6], the GLP1 secretion stimulation is -16% (inactive). Also, the inhibition of viability in [7] was 103% (active). Moreover, the viability decrease (inhibition) is 146% (active) in test [8] and 106% (active) in test [9]. Also, the inhibition in test [10] was 5.37% (inactive).

Regarding `O=c1oc2cc(O)ccc2s1`, the parasite load remaining in test [1] is 62.7% (inactive). For the same compound, the viability in [1] came out at 88.6%. The nuclear beta-catenin stimulation in test [2] (at 10 µM) was -2.6% (inactive); in test [2] (stimulation, at 2 µM), 0.6%. The insulin secretion stimulation in [3] is 2.9% (inactive). Besides, the viability decrease in test [4] was -9.5% (inactive). Also, the tube area decrease in [5] is 11.8% (inactive). In test [6], the GLP1 secretion stimulation was -4.3% (inactive). For the same compound, the inhibition of viability in test [7] was -4.7% (inactive). Moreover, the viability decrease (inhibition) in test [8] was 3.7% (active); in test [9], 10.2% (inactive). Also, the inhibition in test [10] was 11.7% (inactive).

Take `O=C(O)CCCC[C@@H]1SC[C@@H]2NC(=O)N[C@@H]21`: in test [1], the parasite load remaining is 125% (inactive) and 81.9% (inactive). Moreover, the viability in test [1] is 117% and 77.7%. In addition, the nuclear beta-catenin stimulation in test [2] (at 10 µM) is 0.3% (inactive); in [2] (stimulation, at 2 µM) it was 1.3%. In addition, in test [3], the insulin secretion stimulation was -0.9% (inactive). In test [4], the viability decrease is -1.65% (inactive). In [5], the tube area decrease was -24.1% (inactive). Further, the GLP1 secretion stimulation in test [6] is 1.6% (inactive). The inhibition of viability in [7] is -15% (inactive). Moreover, the viability decrease (inhibition) in test [8] is 33.7% (inactive); in [9], 4.5% (inactive). For the same compound, in test [10], the inhibition is 12.7% (inactive).

For the compound `O=C(O)CCNC(=O)c1ccccc1`, the parasite load remaining in test [1] is 140% (inactive). Further, the viability in [1] amounted to 88.4%. In addition, the nuclear beta-catenin stimulation in test [2] (at 10 µM) was 3.5% (inactive); in test [2] (stimulation, at 2 µM), 0.2%. For the same compound, the insulin secretion stimulation in test [3] is -1% (inactive). In addition, in [4], the viability decrease was 6.3% (inactive). Besides, in [5], the tube area decrease was -2% (inactive). Also, the GLP1 secretion stimulation in test [6] is -0.3% (inactive). Further, the inhibition of viability in test [7] was -7.2% (inactive). Also, the values for the viability decrease (inhibition) in test [8] and in test [9] were -1.3% (inactive) and 6.4% (inactive), respectively. In test [10], the inhibition is 2.23% (inactive).

On to `CC1(C)S[C@@H]2[C@H](NC(=O)C(C(=O)O)c3ccccc3)C(=O)N2[C@H]1C(=O)O` (some centres undefined), for which, in [1], the parasite load remaining is 87.5% (inactive) and 61.7% (inactive). Further, the viability in test [1] is 75.2% and 98.9%. For the same compound, the nuclear beta-catenin stimulation was -0.3% (inactive) in test [2] (at 10 µM) and -0.3% in [2] (stimulation, at 2 µM). For the same compound, the insulin secretion stimulation in [3] was -0.6% (inactive). Moreover, the viability decrease in test [4] is -17.4% (inactive). Further, the tube area decrease in [5] is -10.8% (inactive). Moreover, the GLP1 secretion stimulation in test [6] was -0.3% (inactive). Further, in test [7], the inhibition of viability is -4.4% (inactive). For the same compound, the viability decrease (inhibition) is -13% (inactive) in test [8] and -17.8% (inactive) in [9]. The inhibition in test [10] is -9.55% (inactive).

For the compound `COc1cc([C@H]2Oc3cc([C@H]4Oc5cc(O)cc(O)c5C(=O)[C@@H]4O)ccc3O[C@@H]2CO)ccc1O`, the parasite load remaining in test [1] is 75.8% (inactive). In test [1], the viability is 93%. In addition, the nuclear beta-catenin stimulation in test [2] (at 10 µM) is 3.7% (inactive); in test [2] (stimulation, at 2 µM) it was 0.8%. For the same compound, the insulin secretion stimulation in [3] is 1.8% (inactive). In addition, the viability decrease in test [4] is -35.4% (inactive). For the same compound, in test [5], the tube area decrease is 4.2% (inactive). The GLP1 secretion stimulation in test [6] was 2.1% (inactive). In test [7], the inhibition of viability is 18.7% (inactive). Also, the viability decrease (inhibition) in test [8] was 16.2% (inactive); in test [9], -3.4% (inactive). Besides, in test [10], the inhibition is 9.07% (inactive).

For the compound `O=C(O)c1cn(-c2ccc(F)cc2)c2cc(N3CCNCC3)c(F)cc2c1=O`, in test [1], the parasite load remaining was 63.8% (inactive) and 65.5% (inactive) and 24.1% (inactive). The viability in test [1] was 92.7% and 132% and 71%. Also, the nuclear beta-catenin stimulation in test [2] (at 10 µM) was 0.8% (inactive); in test [2] (stimulation, at 2 µM), 2.8%. Further, the insulin secretion stimulation in test [3] is 0.8% (inactive). In test [4], the viability decrease was 28.3% (inactive). In addition, in test [5], the tube area decrease is -4.3% (inactive). Further, in [6], the GLP1 secretion stimulation was -2.6% (inactive). Also, the inhibition of viability in [7] was 29.7% (inactive). Besides, the figures for the viability decrease (inhibition) in [8] and in test [9] were -14.9% (inactive) and -10.5% (inactive), respectively. For the same compound, the inhibition in [10] is 0.148% (inactive).

On to `Cc1c(N(C)C)c(=O)n(-c2ccccc2)n1C`, for which, in [1], the parasite load remaining was 18.2% (inactive) and 103% (inactive) and 38% (inactive). Moreover, the viability in test [1] was 52.4% and 97.7% and 84.1%. The nuclear beta-catenin stimulation is 2.9% (inactive) in test [2] (at 10 µM) and 0.6% in test [2] (stimulation, at 2 µM). The insulin secretion stimulation in test [3] is 0.4% (inactive). In [4], the viability decrease was -152% (inactive). In addition, the tube area decrease in test [5] is 8.4% (inactive). Besides, in [6], the GLP1 secretion stimulation was -1.9% (inactive). The inhibition of viability in test [7] was -13.5% (inactive). Also, the viability decrease (inhibition) in test [8] was -4.8% (inactive); in test [9], -6.4% (inactive). In test [10], the inhibition was 13.9% (inactive).

On to `CO/N=C1\CN(c2nc3c(cc2F)c(=O)c(C(=O)O)cn3C2CC2)CC1CN` (centres undefined), for which, in [1], the parasite load remaining was 155% (inactive) and 46.4% (inactive). Besides, the viability in test [1] is 85.7% and 106%. Moreover, the nuclear beta-catenin stimulation in test [2] (at 10 µM) is 4.1% (inactive); in test [2] (stimulation, at 2 µM), 3.4%. For the same compound, the insulin secretion stimulation in test [3] is 3% (inactive). For the same compound, the viability decrease in test [4] was -23.6% (inactive). Besides, the tube area decrease in test [5] was -6.9% (inactive). Moreover, the GLP1 secretion stimulation in test [6] was 1.1% (inactive). In [7], the inhibition of viability is -15% (inactive). The results for the viability decrease (inhibition) in test [8] and in test [9] were -14.7% (inactive) and -7.2% (inactive), respectively. The inhibition in test [10] was 2.88% (inactive).

Turning to `Nc1nc(=S)c2[nH]cnc2[nH]1`, the parasite load remaining in test [1] was 146% (inactive) and 64.9% (inactive). Moreover, the viability in test [1] was 48.2% and 41.8%. For the same compound, the nuclear beta-catenin stimulation in [2] (at 10 µM) was 14.8% (inactive); in [2] (stimulation, at 2 µM), 6.2%. For the same compound, in test [3], the insulin secretion stimulation was -2% (inactive). The viability decrease in test [4] is 47.4% (active). The tube area decrease in test [5] was 104% (active). Moreover, in test [6], the GLP1 secretion stimulation was 1.9% (inactive). Moreover, the inhibition of viability in test [7] was 96.4% (active). The viability decrease (inhibition) was 101% (active) in test [8] and 52.9% (active) in test [9]. The inhibition in [10] was 4.15% (inactive).
